What all share (assay): RNA Bind-n-Seq (nitrocellulose filter binding and sequencing); miR-122 guide loaded in AGO2; 60 min incubation; 30 mM Tris pH 8.0, 100 mM potassium acetate, 2 mM magnesium acetate, 0.5 mM TCEP, 0.005% NP-40, 0.01 mg/ml yeast tRNA; 3 nM AGO2-miR-122, 100 nM RNA library; 60; high values mean tight binding
Conditions in all cases: protein: recombinant; tags: His6 (N-terminal, pFastBac HTA)

The target of assay [1] is AGO2 L192P (Homo sapiens, UniProt Q9UKV8 1-859, L192P;S387D;S824A;S828D;S831D;S834A). The gist of the method: (§1)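 Fold enrichment is each target's read fraction divided by its read fraction in the input library. Sf9 insect cells expressed His-tagged AGO2 from baculovirus; the protein was loaded with a synthetic guide RNA and purified by Ni-NTA and a biotinylated capture oligo. The bound RNA was extracted, reverse-transcribed, barcode-amplified and sequenced on Illumina.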
Sequence of AGO2 L192P (Q9UKV8 whole entry L192P/S387D/S824A/S828D/S831D/S834A): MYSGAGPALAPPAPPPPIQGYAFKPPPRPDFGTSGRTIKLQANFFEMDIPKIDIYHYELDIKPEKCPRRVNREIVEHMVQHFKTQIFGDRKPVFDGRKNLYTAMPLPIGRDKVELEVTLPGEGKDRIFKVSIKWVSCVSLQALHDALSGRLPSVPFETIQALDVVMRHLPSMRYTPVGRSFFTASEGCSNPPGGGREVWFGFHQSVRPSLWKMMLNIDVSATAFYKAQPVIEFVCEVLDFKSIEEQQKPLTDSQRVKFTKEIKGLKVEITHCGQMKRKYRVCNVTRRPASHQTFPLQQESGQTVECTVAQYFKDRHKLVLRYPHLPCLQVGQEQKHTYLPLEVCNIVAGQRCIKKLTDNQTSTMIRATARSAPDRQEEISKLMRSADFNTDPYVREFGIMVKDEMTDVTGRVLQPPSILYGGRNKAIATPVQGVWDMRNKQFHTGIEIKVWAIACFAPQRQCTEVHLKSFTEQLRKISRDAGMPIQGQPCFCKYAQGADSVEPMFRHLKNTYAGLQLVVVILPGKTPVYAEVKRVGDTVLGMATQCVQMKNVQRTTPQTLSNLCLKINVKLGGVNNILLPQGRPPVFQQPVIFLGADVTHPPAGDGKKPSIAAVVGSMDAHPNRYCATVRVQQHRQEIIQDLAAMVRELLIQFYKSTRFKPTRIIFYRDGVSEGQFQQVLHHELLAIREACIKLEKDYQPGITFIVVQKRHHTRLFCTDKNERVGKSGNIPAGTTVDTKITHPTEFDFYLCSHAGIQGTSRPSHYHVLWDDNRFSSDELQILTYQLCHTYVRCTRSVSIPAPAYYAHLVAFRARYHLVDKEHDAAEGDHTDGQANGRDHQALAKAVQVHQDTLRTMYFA

In assay [2] the target is AGO2 A367P (Homo sapiens, UniProt Q9UKV8 1-859, A367P;S387D;S824A;S828D;S831D;S834A). The gist of the method:
as §1

For assay [3], the target named is AGO2 T357M (Homo sapiens, UniProt Q9UKV8 1-859, T357M;S387D;S824A;S828D;S831D;S834A). The gist of the method: as §1
Sequence of AGO2 T357M (Q9UKV8 whole entry T357M/S387D/S824A/S828D/S831D/S834A): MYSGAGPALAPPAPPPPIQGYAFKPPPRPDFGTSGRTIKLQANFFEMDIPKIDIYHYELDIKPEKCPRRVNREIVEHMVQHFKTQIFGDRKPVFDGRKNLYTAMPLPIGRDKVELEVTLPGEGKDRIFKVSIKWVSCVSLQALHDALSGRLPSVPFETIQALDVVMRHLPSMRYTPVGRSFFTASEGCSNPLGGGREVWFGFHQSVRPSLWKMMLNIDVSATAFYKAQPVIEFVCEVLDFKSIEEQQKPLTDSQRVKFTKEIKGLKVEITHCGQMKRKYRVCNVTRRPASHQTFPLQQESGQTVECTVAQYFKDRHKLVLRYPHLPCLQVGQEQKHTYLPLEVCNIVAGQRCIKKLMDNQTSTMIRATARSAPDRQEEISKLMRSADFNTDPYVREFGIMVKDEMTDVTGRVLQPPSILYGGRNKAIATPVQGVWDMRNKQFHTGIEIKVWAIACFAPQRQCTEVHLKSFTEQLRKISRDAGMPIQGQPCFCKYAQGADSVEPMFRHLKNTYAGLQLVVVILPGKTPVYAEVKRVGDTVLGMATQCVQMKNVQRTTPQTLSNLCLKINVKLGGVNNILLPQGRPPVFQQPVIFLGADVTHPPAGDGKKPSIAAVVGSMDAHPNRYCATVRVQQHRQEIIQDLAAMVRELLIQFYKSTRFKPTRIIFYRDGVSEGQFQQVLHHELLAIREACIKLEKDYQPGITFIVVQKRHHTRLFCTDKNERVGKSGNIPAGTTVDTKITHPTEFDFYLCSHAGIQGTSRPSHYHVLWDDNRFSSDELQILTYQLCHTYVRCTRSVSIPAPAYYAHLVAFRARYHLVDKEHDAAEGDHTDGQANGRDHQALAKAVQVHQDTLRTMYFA

Among the data in article PMC12529666, “Dysregulation of AGO2-miRNA dynamics underlies the AGO2-associated Lessel–Kreienkamp syndrome” are binding signal values, retold here.

Where a chain is given by its changes, count along the chain named.

Sequence of AGO2 A367P (Q9UKV8 whole entry A367P/S387D/S824A/S828D/S831D/S834A): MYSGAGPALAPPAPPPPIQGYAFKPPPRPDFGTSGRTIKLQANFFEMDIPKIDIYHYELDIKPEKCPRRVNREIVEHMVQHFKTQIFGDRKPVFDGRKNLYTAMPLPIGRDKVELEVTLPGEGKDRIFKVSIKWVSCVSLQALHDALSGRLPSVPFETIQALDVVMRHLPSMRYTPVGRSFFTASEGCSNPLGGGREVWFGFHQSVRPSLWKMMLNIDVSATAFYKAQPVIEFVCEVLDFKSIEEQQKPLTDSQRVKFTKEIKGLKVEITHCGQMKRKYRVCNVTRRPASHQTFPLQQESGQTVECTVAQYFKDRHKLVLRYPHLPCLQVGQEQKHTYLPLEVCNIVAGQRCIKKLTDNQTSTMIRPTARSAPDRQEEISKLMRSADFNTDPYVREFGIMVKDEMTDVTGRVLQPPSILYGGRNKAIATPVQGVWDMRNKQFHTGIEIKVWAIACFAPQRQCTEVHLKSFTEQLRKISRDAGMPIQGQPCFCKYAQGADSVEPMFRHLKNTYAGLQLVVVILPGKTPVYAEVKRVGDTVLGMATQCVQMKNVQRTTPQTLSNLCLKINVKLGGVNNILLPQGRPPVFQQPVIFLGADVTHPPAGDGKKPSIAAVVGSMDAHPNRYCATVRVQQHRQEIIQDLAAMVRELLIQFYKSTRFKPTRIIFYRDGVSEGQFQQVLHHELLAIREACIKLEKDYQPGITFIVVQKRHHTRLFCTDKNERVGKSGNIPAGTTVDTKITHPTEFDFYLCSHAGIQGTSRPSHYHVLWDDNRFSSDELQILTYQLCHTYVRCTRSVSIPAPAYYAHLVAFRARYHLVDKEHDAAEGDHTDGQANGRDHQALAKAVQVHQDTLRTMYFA

B1: ACGTCTTG (ssRNA)
RNA 1: GAGUUCUACAGUCCGACGAUCCCAACACGUCUUGCACCUGGAAUUCUCGGGUGCCAA
RNA 2: UGGAGUGUGACAAUGGUGUUUG
DNA 1: GATCGTCGGACTGTAGAACTC
DNA 2: TTGGCACCCGAGAATTCCA
modifications: constant regions annealed to DNA blockers; guide miR-122 5' phosphate
In the case of B1, the values for the binding signal in assay [1], in assay [2] and in assay [3] were 0.319 fold enrichment over input, 0.134 fold enrichment over input and 0.501 fold enrichment over input, respectively.

B2: GTACTTCG (ssRNA)
RNA 1: B1 RNA 1 with A27G, C28U, G29A, U30C, C31U, U33C
RNA 2: UGGAGUGUGACAAUGGUGUUUG
DNA 1: GATCGTCGGACTGTAGAACTC
DNA 2: TTGGCACCCGAGAATTCCA
modifications: constant regions annealed to DNA blockers; guide miR-122 5' phosphate
Turning to B2, the binding signal in assay [1] was 0.351 fold enrichment over input; in assay [2] it was 0.13 fold enrichment over input; in assay [3], 0.538 fold enrichment over input.

B3: ACATTTCG (ssRNA)
RNA 1: B1 RNA 1 with G29A, C31U, U33C
RNA 2: UGGAGUGUGACAAUGGUGUUUG
DNA 1: GATCGTCGGACTGTAGAACTC
DNA 2: TTGGCACCCGAGAATTCCA
modifications: constant regions annealed to DNA blockers; guide miR-122 5' phosphate
Consider B3, for which the binding signal in assay [1] is 0.421 fold enrichment over input; in assay [2], 0.151 fold enrichment over input; in assay [3], 0.514 fold enrichment over input.

B4: GTACCCCG (ssRNA)
RNA 1: B1 RNA 1 with A27G, C28U, G29A, U30C, U32C, U33C
RNA 2: UGGAGUGUGACAAUGGUGUUUG
DNA 1: GATCGTCGGACTGTAGAACTC
DNA 2: TTGGCACCCGAGAATTCCA
modifications: constant regions annealed to DNA blockers; guide miR-122 5' phosphate
B4: the binding signal in assay [1] was 0.358 fold enrichment over input; in assay [2], 0.123 fold enrichment over input; in assay [3] it was 0.475 fold enrichment over input.

B5: ATGTCCCG (ssRNA)
RNA 1: B1 RNA 1 with C28U, U32C, U33C
RNA 2: UGGAGUGUGACAAUGGUGUUUG
DNA 1: GATCGTCGGACTGTAGAACTC
DNA 2: TTGGCACCCGAGAATTCCA
modifications: constant regions annealed to DNA blockers; guide miR-122 5' phosphate
For B5, the binding signal in assay [1] was 0.319 fold enrichment over input; in assay [2], 0.125 fold enrichment over input; in assay [3], 0.416 fold enrichment over input.

B6: ACGTTCCG (ssRNA)
RNA 1: B1 RNA 1 with C31U, U32C, U33C
RNA 2: UGGAGUGUGACAAUGGUGUUUG
DNA 1: GATCGTCGGACTGTAGAACTC
DNA 2: TTGGCACCCGAGAATTCCA
modifications: constant regions annealed to DNA blockers; guide miR-122 5' phosphate
B6: the binding signal in assay [1] is 0.361 fold enrichment over input; in assay [2] it was 0.128 fold enrichment over input; in assay [3], 0.44 fold enrichment over input.

B7: GCACCTTG (ssRNA)
RNA 1: B1 RNA 1 with A27G, G29A, U30C
RNA 2: UGGAGUGUGACAAUGGUGUUUG
DNA 1: GATCGTCGGACTGTAGAACTC
DNA 2: TTGGCACCCGAGAATTCCA
modifications: constant regions annealed to DNA blockers; guide miR-122 5' phosphate
With B7, the binding signal in assay [1] is 0.387 fold enrichment over input; in assay [2] it was 0.154 fold enrichment over input; in assay [3], 0.503 fold enrichment over input.

B8: ATACTCTG (ssRNA)
RNA 1: B1 RNA 1 with C28U, G29A, U30C, C31U, U32C
RNA 2: UGGAGUGUGACAAUGGUGUUUG
DNA 1: GATCGTCGGACTGTAGAACTC
DNA 2: TTGGCACCCGAGAATTCCA
modifications: constant regions annealed to DNA blockers; guide miR-122 5' phosphate
In the case of B8, the results for the binding signal in assay [1], in assay [2] and in assay [3] were 0.349 fold enrichment over input, 0.134 fold enrichment over input and 0.504 fold enrichment over input, respectively.

B9: ATATCTCG (ssRNA)
RNA 1: B1 RNA 1 with C28U, G29A, U33C
RNA 2: UGGAGUGUGACAAUGGUGUUUG
DNA 1: GATCGTCGGACTGTAGAACTC
DNA 2: TTGGCACCCGAGAATTCCA
modifications: constant regions annealed to DNA blockers; guide miR-122 5' phosphate
With B9, the results for the binding signal in assay [1], in assay [2] and in assay [3] were 0.351 fold enrichment over input, 0.124 fold enrichment over input and 0.398 fold enrichment over input, respectively.

B10: ACATTTTG (ssRNA)
RNA 1: B1 RNA 1 with G29A, C31U
RNA 2: UGGAGUGUGACAAUGGUGUUUG
DNA 1: GATCGTCGGACTGTAGAACTC
DNA 2: TTGGCACCCGAGAATTCCA
modifications: constant regions annealed to DNA blockers; guide miR-122 5' phosphate
As to B10, the values for the binding signal in assay [1], in assay [2] and in assay [3] were 0.41 fold enrichment over input, 0.143 fold enrichment over input and 0.537 fold enrichment over input, respectively.

B11: ATATCCTA (ssRNA)
RNA 1: B1 RNA 1 with C28U, G29A, U32C, G34A
RNA 2: UGGAGUGUGACAAUGGUGUUUG
DNA 1: GATCGTCGGACTGTAGAACTC
DNA 2: TTGGCACCCGAGAATTCCA
modifications: constant regions annealed to DNA blockers; guide miR-122 5' phosphate
With B11, the binding signal in assay [1] was 0.467 fold enrichment over input; in assay [2], 0.17 fold enrichment over input; in assay [3] it was 0.569 fold enrichment over input.

B12: GTACTCTG (ssRNA)
RNA 1: B1 RNA 1 with A27G, C28U, G29A, U30C, C31U, U32C
RNA 2: UGGAGUGUGACAAUGGUGUUUG
DNA 1: GATCGTCGGACTGTAGAACTC
DNA 2: TTGGCACCCGAGAATTCCA
modifications: constant regions annealed to DNA blockers; guide miR-122 5' phosphate
Take B12: the binding signal in assay [1] was 0.332 fold enrichment over input; in assay [2], 0.134 fold enrichment over input; in assay [3] it was 0.423 fold enrichment over input.

B13: ATACTTCG (ssRNA)
RNA 1: B1 RNA 1 with C28U, G29A, U30C, C31U, U33C
RNA 2: UGGAGUGUGACAAUGGUGUUUG
DNA 1: GATCGTCGGACTGTAGAACTC
DNA 2: TTGGCACCCGAGAATTCCA
modifications: constant regions annealed to DNA blockers; guide miR-122 5' phosphate
Take B13: the results for the binding signal in assay [1], in assay [2] and in assay [3] were 0.406 fold enrichment over input, 0.138 fold enrichment over input and 0.509 fold enrichment over input, respectively.

B14: ATACCTCG (ssRNA)
RNA 1: B1 RNA 1 with C28U, G29A, U30C, U33C
RNA 2: UGGAGUGUGACAAUGGUGUUUG
DNA 1: GATCGTCGGACTGTAGAACTC
DNA 2: TTGGCACCCGAGAATTCCA
modifications: constant regions annealed to DNA blockers; guide miR-122 5' phosphate
For the molecule B14, the results for the binding signal in assay [1], in assay [2] and in assay [3] were 0.339 fold enrichment over input, 0.127 fold enrichment over input and 0.409 fold enrichment over input, respectively.
